# Bioassay records (PubChem)
# In the library only some 3.9% were active in any assay of this set; here they are far more common.
# TPT1 inhibitor = Candida albicans TPT1 enzyme inhibitors, primary screen, biochemical, fluorescence polarization; 300,000 tested, 0.81% active; tRNA 2'-phosphotransferase TPT1 (Candida albicans SC5314); recombinant caTPT1, FP RNA substrate dephosphorylation; inhibition, % at 5 µM;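 active = inhibition above the mean of all tested compounds plus 3 SD, set per screening campaign, cut at about 24% in these data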;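 also: plate controls were DMSO alone for no effect and ferristatin control at 100 nM for full effect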
# Rtt109 Vps75 = inhibitors of C. albicans Rtt109/Vps75 HAT, primary screen, biochemical, ThioGlo CoA-SH fluorescence, plate reader; purified Rtt109/Vps75, 4 h; inhibition, % at 34.9 µM; 330,000 tested, 0.16% active;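 active = inhibition of at least 50% in every replicate; inconclusive = best replicate reaches 50% inhibition but some replicates fall short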
# Target sequence (Q5AAJ8 whole entry, looked up): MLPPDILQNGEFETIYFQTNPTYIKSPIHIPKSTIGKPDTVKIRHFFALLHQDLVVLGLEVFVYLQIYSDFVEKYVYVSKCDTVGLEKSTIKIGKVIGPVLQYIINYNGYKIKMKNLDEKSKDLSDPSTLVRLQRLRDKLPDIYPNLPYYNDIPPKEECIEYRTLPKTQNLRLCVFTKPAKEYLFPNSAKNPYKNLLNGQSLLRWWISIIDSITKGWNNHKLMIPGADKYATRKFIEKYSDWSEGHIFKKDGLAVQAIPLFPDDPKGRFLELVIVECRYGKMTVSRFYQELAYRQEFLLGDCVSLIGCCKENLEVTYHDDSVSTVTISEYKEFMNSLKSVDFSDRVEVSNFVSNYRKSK
# Platelet DG rel = inhibitors of platelet dense granule secretion, primary screen, cell-based, MLPCN, human platelets. human platelet-rich plasma, SFLLRN dense granule ATP release, luminescence. inhibition, %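 (compounds screened at 7.5 µM in platelet-rich plasma)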. 300,000 tested, 0.22% active;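 active = mean replicate score, as percent of positive control, at or above 50; inconclusive = mean below 50 but at least one replicate at or above 50; inactive = mean and every replicate below 50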
# PHOSPHO1 block = PubChem AID 1565 | Phosphoethanolamine/phosphocholine phosphatase (Homo sapiens), Q8TCT1 | recombinant PHOSPHO1, absorbance phosphatase assay | inhibition, % at 13.3 µM | 290,000 tested, 1.1% active; in the data active = inhibition above about 60%
# Target sequence (Q8TCT1 whole entry, looked up): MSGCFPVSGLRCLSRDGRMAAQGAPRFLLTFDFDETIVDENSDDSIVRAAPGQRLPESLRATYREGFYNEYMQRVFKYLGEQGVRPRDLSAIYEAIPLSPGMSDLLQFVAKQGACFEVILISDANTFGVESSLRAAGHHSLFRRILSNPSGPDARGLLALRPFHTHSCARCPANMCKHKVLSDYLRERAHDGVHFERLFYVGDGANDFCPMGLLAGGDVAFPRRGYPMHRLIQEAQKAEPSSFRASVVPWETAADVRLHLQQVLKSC
# SKKanGAS inh = S. pyogenes SKKanGAS growth inhibitors in kanamycin, primary screen, streptokinase expression inhibitor project, SKKanGAS strain, BacTiter-Glo luminescence. 6 h. inhibition, % at 7.5 µM. 300,000 tested, 1.3% active. AID 1662, 2009;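 active = mean replicate score, as percent of positive control median, at least 50; inconclusive = mean below 50 but one replicate at or above 50; inactive = mean and every replicate below 50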;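 also: strain carries kanamycin resistance gene driven by streptokinase promoter and grows in 40 µg/ml kanamycin; loss of luminescence reflects streptokinase promoter inhibition or plain growth inhibition; 0% = median of DMSO wells and 100% = positive control at its reference dose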
# WT yeast gro inh = growth inhibition of WT strain, primary screen, mitochondrial fusion inhibitor project, WT and mutant strains, chemical genetic; mitochondrial fusion phenotypic screen; 190,000 tested, 2.1% active; inhibition, % at 10 µM; AID 1362, 2008; in the data active = inhibition above about 58%; tested in S. cerevisiae
# The depositor's hits bear a star; ? = inconclusive; / = not tested or not shown.
SMILES,TPT1 inhibitor,Rtt109 Vps75,Platelet DG rel,PHOSPHO1 block,SKKanGAS inh,WT yeast gro inh
COc1ccc(C(=O)NNC(=O)c2ccccn2)cc1,-1,-2,77*,-2,4,56
COc1ccc(C(=O)NCC(=O)OCCCOC(=O)CNC(=O)c2ccc(OC)c(OC)c2)cc1OC,-3,8,-3,36,50*,/
COc1cc(-c2nc(-c3cccc(C)c3)no2)cc(OC)c1OC,0,2,2,-32,-18,66*
CCOC(=O)Cc1c[nH]c2ccc([N+](=O)[O-])cc12,/,13,/,/,/,/
CCOC(=O)C1CCN(C=Nc2cc(C)on2)CC1,-3,-5,57*,-48,-2,-13
COc1ccccc1-n1c(CNC(=O)c2ccc(S(=O)(=O)N3CCCCC3)cc2)n[nH]c1=S,1,-10,12,12,0,/
O=C(CC12CC3CC(CC(C3)C1)C2)NC(=S)NCc1ccco1,-1,9,-2,10,35,73*
CCCC[C@@H]1C[C@H]1[C@@H](NC(=O)c1ccco1)c1ccccc1C(F)(F)F,-2,/,-5,/,8,/
Cc1cccc(NS(=O)(=O)c2ccc(C)c(C(=O)NCCCN3CCOCC3)c2)c1,/,2,/,/,/,/
CC(C)c1c(C(=O)N/N=C/c2ccccc2OCc2c(F)cccc2Cl)nnn1-c1nonc1N,-1,8,-3,22,31,/
N#Cc1nc(-c2ccccc2Cl)oc1N1CCN(C(=O)c2ccco2)CC1,3,-6,-9,38,69*,/
Cc1ccc(C(=O)Nc2ccc(N3CCN(C)CC3)cc2)c(Cl)c1,0,0,4,13,-3,/
CCC(C)Sc1cccc(-c2nc3ccc(C)cn3c2NCc2ccccc2)c1 (stereo not drawn),-2,-15,2,/,67*,/
O=C(c1ccc(CSc2ccccc2)cc1)N1CCN(c2ccccc2)CC1,-1,-11,-1,42,7,70*
CN(CC(=O)Nc1cccc(S(=O)(=O)N2CCCC2)c1)CC(=O)Nc1ccc(Cl)c(C(F)(F)F)c1,-3,13,1,/,10,/
COc1ccc(-c2ccc([C@H]3[C@@H]4C=CCC[C@@]4(C)C(=O)N3Cc3ccccc3)c(F)c2)cc1OC,-4,-3,3,31,52*,/
COc1cccc(-c2nn(C)c3sc(C(=O)Nc4ccc5c(c4)OCCO5)cc23)c1,0,1,0,-36,59*,49
Cc1cccc(-c2nnc(SCc3nc4ccccc4[nH]3)n2Cc2ccco2)c1,3,-7,-3,83*,-2,-28
CCN1C(=O)/C(=C2/SC(C)=C(C)N2CC)SC1=S,7,-3,-2,80*,2,-1
COc1ccc(C(=O)N2CCC(n3nccc3NC(=O)C3CCOC3)CC2)cc1 (stereo not drawn),1,-2,-7,5,-26,/
O=[N+]([O-])c1ccc(O)c(Nc2ncnc3ccccc23)c1,-5,-6,0,52,-1,-11
CCCN(CC(=O)Nc1ccccc1C)C(=O)C1CCN(S(=O)(=O)c2ccccc2C(F)(F)F)CC1,0,17,-8,/,-3,/
CC(=O)NC(=S)Nc1sc2c(c1C#N)CCCCC2,/,9,10,11,11,55
CCN(Cc1ccccc1)C(=O)c1ccc2c(=O)n3c(nc2c1)CCC3,0,1,5,/,18,/
O=C(Nc1ccccc1C(=O)Nc1nnc(C(F)(F)F)s1)c1ccccc1,2,-15,0,34,97*,/
SMILES,TPT1 inhibitor,Rtt109 Vps75,Platelet DG rel,PHOSPHO1 block,SKKanGAS inh,WT yeast gro inh
O=C1N=C(N2C=CC(=C3C=CNC=C3)C=C2)/C(=C/N=NC(=O)c2ccccc2O)S1,-29,-1,5,13,3,/
O=C1CSC(=S)N1N=Cc1ccccc1O,/,-8,/,/,/,/
CC(=O)Nc1sc2c(c1C#N)CCN(Cc1ccccc1)C2,1,22,3,31,4,/
CC(NC(=O)/C(C#N)=C/c1ccc([N+](=O)[O-])o1)c1ccccc1 (stereo not drawn),23,19,-2,24,57*,/
CCn1c(NCc2ccc3c(c2)OCO3)nc2ccccc21,-4,3,-4,65*,0,11
CC(C)/C=C/C(=O)N1CCC(N2CCC(C(=O)NCc3ccccn3)CC2)CC1,-13,-8,-6,70*,-6,/
Cc1ccc(-c2csc3ncn(CC(=O)NCC(c4ccco4)N4CCCC4)c(=O)c23)cc1 (stereo not drawn),/,-4,/,/,/,/
CNC(=O)c1c(N)sc2c1CCCCC2,-4,/,7,71*,8,13
CC(C)C[C@H](NC(=O)c1nc[nH]c1C(=O)NCc1ccccc1)C(=O)OCc1ccccc1,-1,6,5,18,54*,11
CCC(=O)Nc1nc2ccccc2n1Cc1ccccc1Cl,1,-2,-5,24,63*,/
Cc1noc2ncnc(N3CCN(c4cccc(Cl)c4)CC3)c12,0,-6,4,34,-6,61*
CC(/C=C1\SC(=Nc2cccnc2)NC1=O)=C\c1ccccc1,19,-2,-1,19,56*,/
O=Cc1cn(CC(=O)N2CCCCC2)c2ccccc12,-1,-6,3,-3,1,-2
CN1C(=O)/C(=C/c2cn(CC(=O)N3CCCCC3)c3ccccc23)c2ccccc21,11,/,54*,14,25,2
O=C(NCCc1ccc(Cl)cc1Cl)c1cncc(Br)c1,-2,-4,14,3,6,/
COc1cc(S(=O)(=O)Nc2ccc3c(c2)C(=O)N(C)C3=O)ccc1NC(C)=O,/,0,/,/,/,/
Cc1ccc2cc(C(c3nnnn3C(C)(C)C)N3CCCCCC3)c(=O)[nH]c2c1 (stereo not drawn),-1,/,-7,102*,16,4
O=C(O)C(SC(C(=O)O)c1ccccc1)c1ccccc1 (stereo not drawn),/,-7,/,/,/,/
Cc1onc(-c2ccccc2)c1C(=O)NCc1ccc2c(c1)OCO2,-1,2,-3,9,-9,5
Cc1cc(NC(=O)/C=C/c2ccccc2Cl)n(-c2nc3ccccc3[nH]2)n1,-1,-5,9,2,81*,22
Cc1cccc(N=Nc2c(C)[nH]n(C(N)=S)c2=O)c1C,-2,/,-1,44,13,72*
COc1cc(OC)cc(C(=O)NNC(=O)CNC(=O)c2cccs2)c1,/,2,/,/,/,/
CC(=O)c1ccc(OCc2cc(C(=O)NC(C)c3cnn(C)c3)no2)cc1 (stereo not drawn),2,-7,15,62*,2,/
CCC(NC(=O)CCc1c(C)c2cc3c(C)c(C)oc3cc2oc1=O)C(=O)N[C@@H](Cc1ccccc1)C(=O)O (stereo partly drawn),-2,16,-1,19,61*,/
CCN(C1CCCCC1)S(=O)(=O)c1cc2c3c(c1)CCN3C(=O)CC2,-4,39,0,/,2,/
